The text below walks through data of PubChem BioAssay AID1851 (National Center for Advancing Translational Sciences (NCATS), 2009).

The campaign covered roughly 16,000 compounds. About 4,000 (25%) were called active. About 26% were inconclusive and are not listed. The list is a sample of the results. Values without a mark were called inactive. Calls follow the shape of the dose curve; as a rule, active = well fitted curve in the direction sought with a large enough effect; inconclusive = small, poorly fitted or top-dose-only effect, or effect the other way; inactive = no such curve, though single readings can be large or run the other way.
% is scaled to controls: 0 for no effect and ±100 for the full control effect.

Sequence of Cytochrome P450 2C9 (Homo sapiens) (P11712 whole entry, looked up): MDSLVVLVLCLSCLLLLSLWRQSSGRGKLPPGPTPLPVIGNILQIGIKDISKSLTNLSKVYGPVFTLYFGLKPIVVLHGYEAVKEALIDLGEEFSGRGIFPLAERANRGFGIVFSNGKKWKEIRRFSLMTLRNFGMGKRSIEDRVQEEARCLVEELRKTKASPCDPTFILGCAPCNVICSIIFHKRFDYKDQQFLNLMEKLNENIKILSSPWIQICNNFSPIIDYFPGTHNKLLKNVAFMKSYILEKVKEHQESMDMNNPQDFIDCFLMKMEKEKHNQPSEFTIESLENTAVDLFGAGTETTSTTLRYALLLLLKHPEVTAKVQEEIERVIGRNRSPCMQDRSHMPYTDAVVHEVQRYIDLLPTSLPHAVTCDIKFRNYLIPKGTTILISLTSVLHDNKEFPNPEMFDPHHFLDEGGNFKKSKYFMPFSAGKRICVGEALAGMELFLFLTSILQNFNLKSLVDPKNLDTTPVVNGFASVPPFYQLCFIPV

This experiment concerns the target Cytochrome P450 2C9 (Homo sapiens) (UniProt P11712). As to the kind of experiment: Cytochrome panel assay with activity outcomes. The conditions noted are these: recombinant CYP, pro-luciferin dealkylation, luminescence, p450-cyp2c9; series mostly up to 57.1 µM.
`C#CCCCC(=O)Nc1ccccc1`: the AC50 entry is “inactive”.
Same read-out and setting: to `COc1cccc(Nc2ncc3nc(-c4ccccc4)c(=O)n(Cc4cccs4)c3n2)c1` belongs “inactive”.
Same read-out and setting: to `COc1ccc(/C=C/C(=O)NCc2cn(C)nc2C)cc1COc1ccc(Br)cc1` belongs 12.6 µM (active); to `CN1CCCN([C@@H](c2ccccc2)c2ccc(Cl)cc2)CC1`, “inactive”.
On the same count and under the same terms, as for `Cc1ccc(CONC(=O)/N=C/N(C)C)cc1`, the entry is “inactive”.
As to `Cc1ccc(/C(N)=N/OC(=O)Cc2cccs2)cc1`, the AC50 is 7.08 µM (active).
Still for that read-out and setting: as for `CNC(=O)c1c(I)c(C(=O)NCC(=O)Nc2c(I)c(C(=O)O)c(I)c(C(=O)NCCO)c2I)c(I)c(N(C)C(C)=O)c1I`, the entry is “inactive”.
Still for that read-out and setting: as for `CCOCCCn1cnc2c(c1=O)c1nc3ccccc3nc1n2-c1ccccc1`, the figure is 15.8 µM (active); as for `Cn1cnc2c(NC3CCCC3)ncnc21`, “inactive”.
On to `CCCCCCN(CCCCCC)C(=O)Cc1c(-c2ccc(Cl)cc2)[nH]c2ccc(Cl)cc12`, for which the AC50 entry was “inactive”.
The same measure, in the same setting: as for `CC(=O)c1ccc(-n2c(CCC(=O)O)ccc2-c2cccs2)cc1`, the figure is 14.1 µM (active); as for `CC(=O)c1cccc(NC=C2C(=O)OC3(CCCCC3)OC2=O)c1`, “inactive”; as for `COc1ccc(/C=N/NC(=O)c2cccc([N+](=O)[O-])c2)cc1OS(=O)(=O)c1ccc(C)cc1`, 0.891 µM (active).
Same read-out and setting: to `O=C(Nc1ccccc1)N1CCCC2(CCNCC2)C1` belongs “inactive”; to `CCNC(=S)NNC(=O)c1cc(CC(C)C)nc2ccccc12`, 2.82 µM (active).
Take `Nc1ccn([C@H]2O[C@H](CO)[C@@H]3[O][Sn]([c]4ccccc4)([c]4ccccc4)[O][C@H]32)c(=O)n1`: the activity, negative = inhibition was 24.8% [at 11.4 µM].
Same read-out and setting: to `CCN(CC)CC[n+]1ccc2c(C)c3[nH]c4ccc(O)cc4c3c(C)c2c1` belongs -0.365% [at 11.4 µM]; to `NCCCc1ccc2oc3ccccc3c2c1`, -10.6% [at 11.4 µM].
Take `COc1ccccc1OCCn1cc(C(=O)c2ccco2)c2ccccc21`: the AC50 was 0.562 µM (active).
In the case of `O=C(Nc1c2c(nn1-c1ccc(F)cc1)CS(=O)(=O)C2)C12CC3CC(CC(C3)C1)C2`, the AC50 result is “inactive”.
For the compound `O=C(O)CSCCc1ccccc1`, the activity, negative = inhibition was 29.1% [at 11.4 µM].
For the compound `CC(C)c1ccccc1S(=O)c1ccccc1C(C)(C)O` (centres undefined), the activity, negative = inhibition is -18.2% [at 11.4 µM].
In the case of `C[C@@H](CNC(N)=O)NC(N)=O`, the activity, negative = inhibition was 20.8% [at 11.4 µM].
Still for that read-out and setting: as for `O=C(O)c1ccc(C(=O)O)c(C(=O)O)c1.[NH-][C@@H]1CCCC[C@@H]1[NH-].[Pt]`, the figure is 0.225% [at 11.4 µM]; as for `NNC(=O)[C@@H](O)[C@H](O)[C@H](O)CO`, -4.21% [at 11.4 µM].
For `COC(=O)C/C=C1\c2ccccc2[C@H](OC)[C@H]1C`, the activity, negative = inhibition is 15.8% [at 11.4 µM].
In the case of `Cc1nc(SCC(=O)c2cc3ccccc3oc2=O)c(C#N)c(C)c1C(=O)Nc1ccccc1`, the AC50 was 0.794 µM (active).
In the case of `COc1ccc2c(c1)c(CC(=O)O)c(C)n2C(=O)c1ccc(Cl)cc1`, the AC50 entry was “inactive”.
Consider `O=C(NCC1COc2ccccc2O1)C1C2C=CC3(CN(Cc4cccs4)C(=O)C13)O2` (centres undefined), for which the AC50 was 31.6 µM (active).
Still for that read-out and setting: as for `CCOC(=O)N1N=C(c2ccccc2)CC1(O)C(F)(F)F` (centres undefined), the figure is 10 µM (active); as for `C/C(=N\OC(=O)c1ccccc1F)c1nccs1`, “inactive”; as for `O=[N+]([O-])c1ccc(/C=N/n2c(COc3ccccc3)n[nH]c2=S)cc1`, 2.82 µM (active).
Regarding `COc1ccc(CONS(=O)(=O)c2ccc(NC(C)=O)cc2)cc1Cl`, the AC50 was 12.6 µM (active).
In the case of `COc1ccc2c(c1)c(CC(=O)OCC(=O)O)c(C)n2C(=O)c1ccc(Cl)cc1`, the AC50 result was “inactive”.
Regarding `Cc1ccc(S(=O)(=O)n2ccc(-c3cccc(OCc4c(F)cccc4Cl)c3)n2)cc1`, the AC50 was 1.58 µM (active).
Regarding `Cc1noc(C)c1-c1ccc2ncnc(N3CCC(C(=O)O)CC3)c2c1`, the activity, negative = inhibition is 14.5% [at 2.29 µM].
Turning to `COCCn1c(=O)cnc2cnc(Oc3ccccc3)nc21`, the AC50 result is “inactive”.
On to `COCCNC(=O)c1onc(CSc2cccc(Cl)c2)c1C(=O)O`, for which the AC50 is 3.98 µM (active).
The same measure, in the same setting: as for `CC(=O)N[C@@H](CC(=O)O)C(=O)O`, the entry is “inactive”.
As to `O=C(c1ccco1)N1CCN(c2cc(=O)n(C3CCCCC3)c(=O)[nH]2)CC1`, the AC50 entry was “inactive”.
Consider `Cc1ccc(S(=O)(=O)Nc2cc(=O)[nH]c3c2CCC3)cc1`, for which the activity, negative = inhibition is 8.32% [at 11.4 µM].
Still for that read-out and setting: as for `O=C(O)[C@@H]1[C@@H]2C[C@H]([C@@H](Br)[C@H]2N2C(=O)CCC2=O)[C@@H]1C(=O)O`, the figure is 8.14% [at 11.4 µM]; as for `CC(C)=CCC/C(C)=C/CO/N=C1/[C@H]2O[C@@H]2[C@@H](O)[C@H]2[C@H]1CCn1c(=O)n(-c3ccccc3)c(=O)n12`, 6.87% [at 11.4 µM].
With `O=C(CC(c1ccccc1)c1ccccc1)NCC1CCCO1` (centres undefined), the AC50 was 20 µM (active).
With `COC(=O)C/C=C\[C@@H](C)[C@@H](/C=N\O[C@@H]1O[C@H](COC(C)=O)[C@H](OC(C)=O)[C@H](OC(C)=O)[C@H]1OC(C)=O)OC`, the activity, negative = inhibition was -21% [at 11.4 µM].
In the case of `CNCCCC1c2ccccc2C=Cc2ccccc21`, the AC50 entry was “inactive”.
`FC(F)(F)c1cc(CN2CC3(CCNCC3)C2)cc(C(F)(F)F)c1`: the AC50 entry is “inactive”.
Same read-out and setting: to `c1ccc2cc(Sc3ncnc4c3oc3ccccc34)ccc2c1` belongs 10 µM (active); to `Cc1nc2cncnc2n(Cc2ccccc2)c1=O`, 15.8 µM (active).
In the case of `CCc1ccc(CN(C(=O)c2cc3ccccc3oc2=O)C2CCS(=O)(=O)C2)cc1` (centres undefined), the AC50 is 8.91 µM (active).
Take `CCOC(=O)N1CCC(NC(=O)CS(=O)(=O)Cc2nc(-c3cccc(OC)c3)oc2C)CC1`: the AC50 was 25.1 µM (active).
With `COc1ccccc1CNc1ncncc1-c1ccc(C(=O)N(C)C)cc1`, the activity, negative = inhibition was -24.3% [at 2.29 µM].
As to `C=CCSc1nc2c(sc3nc(C)cc(C)c32)c(=O)[nH]1`, the AC50 was 7.94 µM (active).
Same read-out and setting: as for `O=C(Oc1oc(-c2ccco2)nc1C=Nc1ccc(Cl)cc1)c1ccco1`, the entry is “inactive”; as for `NC(N)=Nc1ccc(Cl)cc1`, “inactive”; as for `COc1ccc(C2CC(=O)c3cnc(Nc4cc(C)cc(C)c4)nc3C2)cc1` (centres undefined), 10 µM (active).
The same measure, in the same setting: to `COc1ccc(-c2ccc(/C=C3\C(=O)N(c4ccccc4)N=C3c3ccccc3)o2)c([N+](=O)[O-])c1` belongs 2.51 µM (active); to `CC(C)CN1CC[C@@]2(CCCN(S(=O)(=O)c3ccccc3)C2)C1`, “inactive”.
In the case of `O=C(CSc1nnc2c3ccccc3c3ccccc3c2n1)Nc1ccccc1`, the AC50 was 2.51 µM (active).
With `Fc1ccc(Nc2ncncc2-c2ccoc2)cc1`, the activity, negative = inhibition was -24.6% [at 2.29 µM].
For `Cc1ccc(S(=O)(=O)N[C@H](C(=O)O)C(C)C)cc1`, the activity, negative = inhibition was -4.41% [at 11.4 µM].
Consider `CCN(CC)S(=O)(=O)c1ccc(OC)c(NC(=O)c2cc([N+](=O)[O-])ccc2Cl)c1`, for which the AC50 entry is “inactive”.
With `CC(C)(C)N(NC(=O)Nc1ccccc1)C(=O)c1ccccc1Cl`, the AC50 was 14.1 µM (active).
Still for that read-out and setting: to `CC(C)NC[C@@H](O)COc1ccc(COCCOC(C)C)cc1` belongs “inactive”; to `CN(C)c1ncc2nc(-c3cccs3)c(=O)n(C[C@H]3CCCO3)c2n1`, “inactive”; to `COC(=O)c1c(-c2cc(OC)c(OC)c(OC)c2)c2ccc(OCc3ccccn3)cc2c(=O)n1-c1ccc(N)cc1`, 3.98 µM (active).
Still for that read-out and setting: to `CN1CCCC2(CCN(C(=O)c3cccn3C)CC2)C1` belongs “inactive”; to `Cc1cc(C(C)(C)C)c(O)c(C)c1CC1=NCCN1`, “inactive”; to `NC(=O)CCCC1=NS(=O)(=O)c2ccccc2N1`, “inactive”.
Still for that read-out and setting: to `NC(=Nc1ccccc1)NC(=O)c1nc(Cl)c(N)nc1N` belongs “inactive”; to `C[n+]1cn(CC(O)COCc2ccccc2)c2ccccc21` (centres undefined), “inactive”.
Consider `O=C(O)[C@@H]1[C@@H](C(=O)NCc2cccnc2)[C@@H]2C=C[C@@H]1O2`, for which the activity, negative = inhibition was 0.756% [at 11.4 µM].
Take `COc1ccc2[nH]cc(CCNc3ncnc4ccc(-c5ccccc5CN(C)C)cc34)c2c1`: the activity, negative = inhibition is -13.9% [at 2.29 µM].
With `O=C(CCN1CCCCC1)N1CCc2c([nH]c3ccccc23)[C@H]1c1cccnc1`, the activity, negative = inhibition was 2.98% [at 11.4 µM].
As for `O=C(Nc1ccccc1)N1CCCC2(CCN(S(=O)(=O)c3ccccc3)CC2)C1`, the AC50 is 10 µM (active).
Still for that read-out and setting: to `CCNc1ncc2nc(C)c(=O)n(C)c2n1` belongs “inactive”.
Take `O=C(c1cc(C(F)(F)F)cc(C(F)(F)F)c1)N1CCC2(CC1)CN(Cc1ccncc1)C2`: the AC50 was 10 µM (active).
Consider `CCCNC(=O)CSc1nc(-c2cccs2)cc(C(F)(F)F)n1`, for which the AC50 is 2.82 µM (active).
In the case of `CC(=O)Nc1ccc2c(c1)C(=Nc1ccc(C(=O)O)cc1)c1ccccc1-2`, the activity, negative = inhibition was 16.5% [at 11.4 µM].
In the case of `CCOC(=O)c1cc2c(=O)n3ccccc3nc2n(CCCOC)c1=NC(=O)C(C)(C)C`, the AC50 is 1.58 µM (active).
Still for that read-out and setting: to `C=C[C@@]1(C)CC(=O)[C@@]2(O)[C@@]3(C)[C@H](O)CCC(C)(C)[C@@H]3[C@H](O)[C@H](OC(C)=O)[C@]2(C)O1` belongs “inactive”.
`O=C(O)/C=C\C(=O)Nc1ccc2c(c1)C(=O)c1cc(F)ccc1-2`: the activity, negative = inhibition was -23.6% [at 11.4 µM].
In the case of `O=c1[nH]c(SCc2cccc([N+](=O)[O-])c2)nc2nc[nH]c12`, the activity, negative = inhibition is 4.13% [at 11.4 µM].
On to `Cn1cccc1C(=O)N1CCC2(CCN(C(=O)Nc3cccc(F)c3)CC2)CC1`, for which the AC50 result was “inactive”.
Still for that read-out and setting: to `N#Cc1cc(-c2ccccc2)cnc1Sc1ccc(Cl)cc1` belongs 3.55 µM (active).
Still for that read-out and setting: as for `COc1cccc(-c2cc(C(F)(F)F)n3ncc(S(=O)(=O)c4ccccc4)c3n2)c1`, the entry is “inactive”.
On the same count and under the same terms, as for `COCCNC(=O)C(c1ccc(C)o1)N(CC1CCCO1)C(=O)Cn1nnc2ccccc21` (centres undefined), the entry is “inactive”.
As to `COc1cccc(-c2cncnc2NC2CCNCC2)c1`, the activity, negative = inhibition is 28.5% [at 2.29 µM].
Regarding `CC[C@H](NC(C)C)[C@H](O)c1ccc(O)c(O)c1`, the AC50 entry is “inactive”.
Same read-out and setting: to `N#Cc1cc2nc(O)c(O)nc2cc1[N+](=O)[O-]` belongs “inactive”; to `CC(C)(C)C(=O)OCOC(=O)[C@@H]1N2C(=O)[C@@H](NC(=O)[C@H](N)c3ccccc3)[C@H]2SC1(C)C`, “inactive”.
Still for that read-out and setting: to `CCNC(=O)COC(=O)c1cc(=O)[nH]c2ccccc12` belongs “inactive”.
Still for that read-out and setting: to `Cc1ccc(-c2nnc(N(C)C(=O)c3cccnc3)s2)cc1` belongs 1.41 µM (active).
For the compound `COC(=O)[C@@H]1[C@@H]2C[C@H]3c4[nH]c5cc(OC)ccc5c4CCN3C[C@@H]2C[C@H](OC(=O)c2cc(OC)c(OC)c(OC)c2)[C@H]1OC`, the activity, negative = inhibition is -7.98% [at 25.6 µM].

In general, AC50 refers to the concentration giving half of the maximal activity seen.
